# Compounds with a hit are over-represented: about 5.1% of the library has one in this group of screens.
# S1P4 agonist: S1P4 receptor agonists, primary screen, cell-based | activation, % at 4.98 µM | S1P4-expressing cell line, agonist reporter assay | Sphingosine 1-phosphate receptor 4 (Homo sapiens), O95977 | actives 0.35% (n = 220,000); in the data active = activation above about 11%;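 note: 0% = DMSO vehicle and 100% = reference agonist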
# S1P4 antag: S1P4 receptor antagonists, primary screen, cell-based | Sphingosine 1-phosphate receptor 4 (Homo sapiens), O95977 | S1P4-expressing cells, antagonist mode, reporter read-out | inhibition, % at 4.98 µM | actives 0.26% (n = 220,000) | AID 1510, 2009; in the data active = inhibition above about 29%;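 note: 0% = wells stimulated with agonist and 100% = vehicle wells without agonist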
# RAM inhibit: inhibitors of the yeast RAM network, primary screen, dse1pr::URA3 reporter, 5-FOA selection; S. cerevisiae dse1pr::URA3 reporter, 5-FOA growth OD615, 2 d; analog-sensitive cbk1-as2 kinase mutant strain; inhibition, % at 50 µM; actives 1.8% (n = 190,000);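 active = inhibition above a set limit, 3 SD over mean compound inhibition, cut at about 8.4% in these data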;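 note: 0% = DMSO-only wells with no growth and 100% = 10 µM 1-NA-PP1 full growth; inhibition rescues growth on 5-FOA so higher OD means more RAM inhibition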
# Cl transport mod: KCC2 cotransporter modulators, thallium flux, primary screen, cell-based, HEK293 KCC2, FluoZin-2 fluorescence, MLSMR; KCC2 cells, thallium flux FluoZin-2 fluorescence; B-score of Tl+ flux slope (higher = more flux/activation; lower = inhibition) at 10 µM; actives 2.2% (n = 190,000); Solute carrier family 12 member 5 (Homo sapiens), Q9H2X9;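 active = thallium flux slope and its plate-corrected score both differing from the plate sample mean at a set confidence after two filtering rounds, in either direction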;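 note: slope of fluorescence scaled to starting intensity during 10 to 20 s after thallium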
# S1P3 antag: S1P3 receptor antagonists, primary screen, cell-based; inhibition, % at 4.98 µM; CHO S1P3 NFAT-BLA reporter, FRET fluorescence, antagonist mode; actives 0.27% (n = 170,000);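 active = inhibition above the plate cutoff, the mean inhibition of test wells on that plate plus 3 SD, cut at about 28% in these data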;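 note: cells challenged with S1P at its EC80 of 0.8 µM; blue over green emission ratio from cleaved BLA substrate after 4 h stimulation; 0% = S1P-stimulated wells and 100% = unstimulated DMSO-only wells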
# ROMK mod: ROMK potassium channel modulators, primary screen, cell-based, thallium flux, MLSMR library; ATP-sensitive inward rectifier potassium channel 1 (Homo sapiens), P48048; Tet-inducible ROMK, thallium flux fluorescence; actives lie on both sides; B-score at 10 µM; actives 2% (n = 130,000);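 active = signal ratio slope over the read window, or its plate-corrected B-score, at least 3 SD from the plate mean, either direction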;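 note: B-score of the F/F0 ratio slope over 7 to 12 s after thallium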
# Target sequence (P48048 whole entry, looked up): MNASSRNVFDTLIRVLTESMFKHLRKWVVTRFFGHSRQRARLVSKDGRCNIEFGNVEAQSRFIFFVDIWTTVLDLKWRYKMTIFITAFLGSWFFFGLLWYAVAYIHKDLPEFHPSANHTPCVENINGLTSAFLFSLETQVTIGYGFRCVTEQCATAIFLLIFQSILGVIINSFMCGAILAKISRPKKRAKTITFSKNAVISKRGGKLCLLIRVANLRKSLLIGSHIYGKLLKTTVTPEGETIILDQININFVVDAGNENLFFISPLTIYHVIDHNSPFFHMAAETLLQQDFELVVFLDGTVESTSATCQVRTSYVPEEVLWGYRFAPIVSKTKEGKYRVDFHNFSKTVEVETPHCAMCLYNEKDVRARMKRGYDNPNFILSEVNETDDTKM
# RAM efflux-def: 5-FOA growth of efflux-deficient control yeast, dose response, counter-screen for RAM network inhibitor project, S. cerevisiae, OD615; shares compounds with RAM inhibit; 1,200 tested, under 10 active; S. cerevisiae efflux-deficient reporter strain, 5-FOA growth OD615, 2 days; max inhibition, %; call rule not given here;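 note: plate controls were vehicle for no effect and reference inhibitor for full effect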
# The depositor's hits bear a star; i = inactive; . = not tested or not shown.
SMILES,S1P4 agonist,S1P4 antag,RAM inhibit,Cl transport mod,S1P3 antag,ROMK mod,RAM efflux-def
CCCCCCCCNC(=O)/C(C#N)=C/c1ccc(SC)cc1,2.6,-5.6,12.5*,0.0294,8.1,-0.0199,3.3
CCN(CC)c1ccc(C(=O)OCC(=O)Nc2ccc3[nH]c(=O)[nH]c3c2)cc1,0.3,-18.4,2.1,0.292,13.9,-0.544,.
CC(NC(=O)CN(C)Cc1cccs1)c1ccccc1 (stereo unspecified),0.7,-5.4,2.9,-1.82,-16.7,1.77,.
COc1cc(C(=O)O)nc2ccc([N+](=O)[O-])cc12,0.0,11.2,1.4,0.265,-10.3,0.0841,.
CCCCN(CCCC)c1nc2ccccc2nc1C(C#N)C(=O)NCCCOC (stereo unspecified),0.7,6.7,14.8*,i,.,.,5.2
CC(=O)Nc1ccc(S(=O)(=O)NC2(C(F)(F)F)C(=O)Nc3c2c(=O)[nH]c(=O)n3Cc2ccco2)cc1 (stereo unspecified),0.1,-7.6,0.8,-2,-12.9,-0.266,.
COc1ccc(CCNC(=O)C(=O)Nc2ccc3c(c2)OCO3)cc1OC,-0.4,14.8,3.9,-0.0209,-2.2,0.211,.
Clc1ccc(-c2csc(N3CCC(c4ccccc4)C3)n2)cc1 (stereo unspecified),-0.1,-11.0,13.5*,0.156,.,.,6.6
O=C(COc1ccccc1)Nc1ccccc1N1CCN(c2ccc(F)cc2)CC1,2.4,-6.5,3.1,0.212,3.5,0.625,.
Cc1c(C(=O)Nc2ccc(F)cc2)cn2c(nc3ccccc32)c1C#N,0.4,-28.4,.,-1,-2.7,.,.
Cc1cc(Cl)ccc1OCC(=O)NCCCCc1ccccc1,4.1,-13.5,4.3,0.103,-10.2,.,.
COC(=O)c1c(NC(=O)c2ccc(C)cc2)sc(Cc2ccccc2)c1C,-1.1,-6.4,13.8*,.,.,.,3.9
O=C(Cn1nc(-c2cccc([N+](=O)[O-])c2)c2ccccc2c1=O)Nc1cccnc1,1.2,6.5,2.0,0.0761,.,0.746,.
CC(C)N(Cc1nc(-c2ccc(Cl)cc2)no1)C(=O)CN(C)S(=O)(=O)c1ccc(Cl)cc1,0.7,-22.1,5.9,.,5.3,.,.
CCOc1ccc(CN2C(=O)CC(=O)N(S(=O)(=O)c3ccc(OCC)cc3)C2=O)cc1,1.3,-5.7,.,-0.282,-3.5,.,.
COc1ccc(C(=O)NCC(=O)OCc2cccc(Br)c2)cc1,-1.6,-0.2,12.6*,.,.,-1.6,2.7
O=C(O)C(NS(=O)(=O)c1ccc(F)cc1)c1ccccc1 (stereo unspecified),1.3,-14.5,2.5,0.0473,-4.3,-0.1,.
COc1ccc(-c2oc3c(OC)c(OC)c(OC)c(O)c3c(=O)c2OC)cc1OC,0.1,1.9,-0.6,0.751,-8.1,.,.
O=C(N/C(=C\c1ccccc1)C(=O)N1CCN(CCO)CC1)c1ccccc1,1.1,-6.7,0.5,0.0854,4.0,-0.221,.
CC(C)OC(=O)c1ccc(COC(=O)c2cccc(-c3nnc(-c4ccccc4)o3)c2)cc1,5.6,-24.7,12.7*,-0.884,-3.3,.,2.2
CC(C)CNC(=O)c1c(N)n(/N=C/c2ccccn2)c2nc3ccccc3nc12,-0.9,-1.9,14.5*,0.799,.,0.00676,4.5
COc1ccc(N(CC(=O)NCCC2=CCCCC2)S(=O)(=O)c2ccccc2)c(OC)c1,0.3,13.8,5.5,-1.24,-17.6,-1.18,.
O=C(COC(=O)c1ccc(-c2ccccc2)cc1)Nc1ccccc1-c1ccccc1,0.5,-19.6,11.8*,0.0442,5.9,-0.51,3.5
CCOC(=O)c1sc2nc(CSc3ccccc3)nc(NCCN(C)C)c2c1C,-0.3,-6.1,1.0,-0.00856,-20.8,-1.23,.
COC(=O)[C@H](Cc1ccccc1)NC(=O)O[C@@H]1C(=O)c2cc(Br)ccc2O[C@H]1c1cccc(OC)c1,1.0,12.0,6.0,0.0403,3.3,-0.329,.
